Measurements from PubChem BioAssay (NCI).
About 83,000 compounds went through this panel and 20% of them were active in at least one assay; those are over-represented in the sample as a whole.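 Results are percent growth after 48 hours of single-concentration exposure. 100 means growth as in untreated cells, lower positive values show inhibition; negative values down to -100 show cell death.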 Activity calls are given as the source filed them. How the source made its calls: active means growth percent below 10; inactive means the rest.

Assays:
Experiment in all cases: NCI-60 one-dose screen, 48 h (100 = growth as untreated, 0 = no growth, -100 = all killed)
Settings in all cases: 10 µM unless noted
[1] = tested on: SK-MEL-2 melanoma
[2] = tested on: EKVX NSCLC
[3] = tested on: SN12C renal
[4] = tested on: UO-31 renal
[5] = tested on: TK-10 renal
[6] = tested on: ACHN renal
[7] = tested on: CAKI-1 renal
[8] = tested on: CCRF-CEM leukemia
[9] = tested on: MOLT-4 leukemia
[10] = tested on: SR leukemia
[11] = tested on: RPMI-8226 leukemia
[12] = tested on: OVCAR-8 ovarian
[13] = tested on: OVCAR-5 ovarian
[14] = tested on: OVCAR-4 ovarian
[15] = tested on: SK-OV-3 ovarian
[16] = tested on: IGROV1 ovarian
[17] = tested on: OVCAR-3 ovarian
[18] = tested on: HS 578T breast
[19] = tested on: NCI/ADR-RES ovarian

Measured: growth

CCCCOc1ccc(/C=N/Nc2cc(C)nc3ccc(Cl)cc23)cc1
inactive: [1] 67.6% | [2] 60% | [5] 36.8% | [7] 35.1% | [13] 88.9% | [15] 79.5% | [18] 47.7% | [19] 58.7%
active: [3] -81.6% | [4] -96.1% | [6] -95.5% | [8] -5.7% | [9] -36.9% | [10] -20.8% | [11] -31.6% | [12] -58.5% | [14] 5.29% | [16] -71.6% | [17] -76.7%

Cc1[nH]c(C(=O)Nc2ccccc2OCc2cccc(C(=O)NCCN)c2)c(Cl)c1Cl
inactive: [1] 107% | [2] 89.1% | [3] 58% | [4] 75% | [5] 138% | [6] 101% | [7] 85.6% | [8] 25.1% | [9] 40.3% | [11] 30.1% | [12] 37.9% | [13] 104% | [14] 98.1% | [15] 108% | [16] 71.1% | [17] 76.4% | [18] 92.6% | [19] 94.3%
active: [10] -15.8%

O=C(/C=C/c1ccc[nH]1)c1ccc(-n2ccc(C(F)(F)F)n2)cc1
inactive: [1] 95% | [2] 79.1% | [3] 60.1% | [5] 103% | [6] 99.5% | [7] 93.4% | [8] 25.7% | [9] 72.5% | [10] 28.4% | [12] 88% | [13] 89% | [14] 97.7% | [15] 114% | [16] 103% | [18] 100% | [19] 88.3%
active: [4] -77.1% | [11] -19.3% | [17] 0.498%

CN(C)C(=O)c1cc2cnc(Nc3ccc(-c4csc5c(=O)cc(N6CCOCC6)oc45)cc3)nc2n1C1CCCC1
inactive: [14] 12.4%
active: [1] -58.6% | [2] -19.5% | [3] 4.35% | [4] -5.39% | [5] -10% | [6] 1.06% | [7] -50.8% | [8] -14.4% | [9] -32% | [10] 0.0235% | [11] -46.7% | [12] 2.54% | [13] -9.43% | [15] -28.3% | [16] -7.11% | [17] 2.63% | [18] -8.99% | [19] 0.628%

Clc1ccc2c(c1)c(-c1ccccc1)nc1nncn12
inactive: [1] 102% | [2] 109% | [3] 104% | [4] 90.8% | [5] 114% | [6] 117% | [7] 105% | [8] 101% | [9] 96.7% | [10] 83.8% | [11] 103% | [12] 106% | [13] 115% | [14] 121% | [15] 107% | [16] 109% | [17] 110% | [18] 106% | [19] 101%

NC(=O)CN1CCN(c2ccccc2Cl)CC1
inactive: [1] 92.4% | [2] 108% | [3] 109% | [4] 82.7% | [5] 116% | [6] 103% | [7] 96.4% | [8] 115% | [9] 111% | [10] 99.5% | [11] 108% | [12] 122% | [13] 99.9% | [14] 124% | [15] 103% | [16] 108% | [17] 116% | [18] 102% | [19] 108%

CN(C)C(C(N)=O)c1ccc(Cl)cc1 (centres undefined)
inactive: [1] 102% | [2] 97.8% | [3] 103% | [4] 94.2% | [5] 92.2% | [6] 95.2% | [7] 93.4% | [8] 115% | [9] 95.5% | [10] 98.5% | [11] 107% | [12] 101% | [13] 95.9% | [14] 102% | [15] 98.5% | [16] 103% | [17] 112% | [18] 103% | [19] 106%

O=C(Nc1cccc(C2=NCCN2)c1)c1ccc(OCCCOc2ccc(C(=O)Nc3cccc(C4=NCCN4)c3)cc2)cc1
inactive: [2] 69.4% | [3] 23.6% | [4] 85.7% | [5] 81.5% | [6] 75.3% | [7] 65.1% | [8] 33.5% | [9] 25.4% | [10] 11.9% | [12] 55% | [13] 24.8% | [14] 13.2% | [15] 31.6% | [18] 35.6% | [19] 104%
active: [1] -47.3% | [11] -3.7% | [16] -40.2% | [17] 5.65%

CN1CCN(CC#CCNC(=O)[C@]23CCC(C)(C)C[C@H]2C2=CC[C@@H]4[C@@]5(C)Cc6c([nH]c7ccccc67)C(C)(C)[C@@H]5CC[C@@]4(C)[C@]2(C)CC3)CC1
inactive: [1] 98.3% | [2] 83.3% | [3] 77.8% | [4] 64.2% | [5] 91.8% | [6] 95.3% | [7] 87.2% | [8] 48.8% | [9] 31.2% | [11] 53.2% | [12] 77% | [13] 98.9% | [14] 77.8% | [15] 87.1% | [16] 81.3% | [17] 72.2% | [18] 77.9% | [19] 76.9%
active: [10] -2.18%

Cc1ccccc1CNc1ccc(N2CCOCC2)cc1
inactive: [1] 102% | [2] 104% | [3] 96.3% | [4] 107% | [5] 95.3% | [6] 108% | [7] 99.1% | [8] 112% | [9] 101% | [10] 86.3% | [11] 110% | [12] 96.3% | [13] 103% | [14] 87.7% | [15] 131% | [16] 108% | [17] 101% | [18] 108% | [19] 99.2%

Fc1cc(C2=NNC(c3ccc[nH]3)C2)ccc1-n1ccc(C(F)(F)F)n1 (centres undefined)
inactive: [1] 102% | [2] 84.7% | [3] 85.6% | [4] 52.1% | [5] 117% | [6] 91% | [7] 66.5% | [8] 68.3% | [9] 77.5% | [10] 77.9% | [12] 89% | [13] 96.7% | [14] 93.6% | [15] 112% | [16] 90% | [17] 85.6% | [18] 103% | [19] 90.6%
active: [11] 0.914%

COc1cc2nc(-c3ccc(C(F)(F)F)cc3)cc(OCCCN3CCC(O)CC3)c2cc1OC
inactive: [1] 47.6% | [2] 59.8% | [3] 37.4% | [4] 24.2% | [5] 85.7% | [6] 31.2% | [8] 34.2% | [9] 35.3% | [10] 10.9% | [12] 44.1% | [13] 42.8% | [14] 59.7% | [15] 65.8% | [16] 27.2% | [17] 64% | [18] 64.7% | [19] 37.6%
active: [7] -6.95% | [11] 9.93%

CC1(C)CC[C@]2(C(=O)NCC#CCN3CCOCC3)CC[C@]3(C)C(=CC[C@@H]4[C@@]5(C)Cc6c([nH]c7ccccc67)C(C)(C)[C@@H]5CC[C@]43C)[C@@H]2C1
inactive: [1] 94.6% | [2] 96.8% | [3] 94.4% | [4] 81.6% | [5] 95.7% | [6] 73.1% | [7] 81.9% | [8] 83.1% | [9] 72.3% | [10] 90.9% | [11] 57.9% | [12] 90.8% | [13] 99.6% | [14] 91% | [15] 97.8% | [16] 116% | [17] 95.1% | [18] 107% | [19] 97%

C=C(C)[C@@H]1CC[C@]2(C(=O)NCC(=O)OC)CC[C@]3(C)[C@H](CC[C@@H]4[C@@]5(C)Cc6c([nH]c7ccccc67)C(C)(C)[C@@H]5CC[C@]43C)[C@@H]12
inactive: [1] 78.2% | [2] 71.5% | [3] 70.9% | [4] 65.1% | [5] 89.3% | [6] 60.5% | [7] 58.6% | [8] 57.2% | [9] 40.9% | [10] 47% | [11] 53.2% | [12] 85.4% | [13] 100% | [14] 66.5% | [15] 84.5% | [16] 85.1% | [17] 64.6% | [18] 95% | [19] 91%

CCCCN(CCCC)CCc1c(C)cc(C)c(CCN(CCCC)CCCC)c1O
inactive: [2] 14.4% | [3] 22.9% | [4] 28.4% | [5] 37.4% | [6] 29.3% | [7] 39.7% | [8] 26.6% | [9] 16.2% | [10] 25.8% | [12] 47.5% | [13] 45.6% | [14] 30.8% | [15] 25.5% | [16] 32.9% | [17] 14.7% | [18] 58.3% | [19] 75.7%
active: [1] 1.41% | [11] 1.92%

CCc1c(Nc2ccc(C)cc2)[nH]c(N)nc1=S
inactive: [1] 103% | [2] 84.9% | [3] 98.4% | [4] 91.5% | [5] 111% | [6] 98% | [7] 89.8% | [8] 107% | [9] 110% | [10] 94.4% | [11] 115% | [12] 101% | [13] 98.9% | [14] 107% | [15] 111% | [16] 104% | [17] 119% | [18] 94.8% | [19] 105%
